# Screening data deposited in PubChem by National Center for Advancing Translational Sciences (NCATS).
# FLuc inh = Photinus pyralis luciferase inhibition; 2.5% of 76,000 active; purified P. pyralis luciferase, luminescence, biochemical; AID 1347043; Potency, µM (series often up to 115 µM), most hits filed as inhibitors; further: nearly all actives have a fitted effect of over 65% in size
# Target sequence (P08659 whole entry, looked up): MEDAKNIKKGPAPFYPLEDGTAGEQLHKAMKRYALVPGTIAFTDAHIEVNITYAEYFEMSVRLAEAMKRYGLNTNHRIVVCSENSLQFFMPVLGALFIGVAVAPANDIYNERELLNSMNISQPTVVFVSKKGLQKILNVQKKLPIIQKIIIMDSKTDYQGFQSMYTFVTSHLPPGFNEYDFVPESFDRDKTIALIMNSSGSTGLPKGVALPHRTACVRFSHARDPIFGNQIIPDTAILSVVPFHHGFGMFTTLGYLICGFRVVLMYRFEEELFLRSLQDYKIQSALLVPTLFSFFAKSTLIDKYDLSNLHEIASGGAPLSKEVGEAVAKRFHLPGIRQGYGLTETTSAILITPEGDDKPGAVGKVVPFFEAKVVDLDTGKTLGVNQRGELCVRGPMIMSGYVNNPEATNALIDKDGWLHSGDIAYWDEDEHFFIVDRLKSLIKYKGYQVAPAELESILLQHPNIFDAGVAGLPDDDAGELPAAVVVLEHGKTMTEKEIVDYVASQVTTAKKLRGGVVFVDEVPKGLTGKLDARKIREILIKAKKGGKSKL
#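 Luminescence read by CCD imaging after purified firefly luciferase (10nM final) was added to substrate buffer holding 10uM D-luciferin and 10uM ATP, pH 7.5, pre-dosed with compound.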
# NPR1 antag = antagonists of human natriuretic peptide receptor Npr1 | P16066 | HEK293 hNpr1 GloSensor cGMP, ANP-stimulated luminescence | Potency, µM (highest dose often 46.3 µM), for the others: top-dose activity change, negative = inhibition, hits mostly inhibitors | 1.6% of 76,000 active; calls by dose curve; further: nearly all actives have a fitted effect of over 60% in size
#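 HEK293 cells stably expressing human Npr1 and cGMP GloSensor pGS-40F, loaded 2 h with 2% GloSensor reagent, given compound 30 min at room temperature. Luminescence read before and 20 min after 0.1 nM hNppA.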
# 3T3 cytotox = cytotoxic compounds in NIH 3T3 cells; NIH 3T3 viability, CellTiter-Glo ATP luminescence, 48-72 h; Potency, µM (highest dose often 96.7 µM), for the others: top-dose activity change, negative = cytotoxicity, usual class: inhibitors; 4.3% of 94,000 active; AID 1345082; further: nearly all actives have a fitted effect of over 55% in size
#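 ATP-dependent luminescence (CellTiter-Glo) served as the viability signal for NIH 3T3 cells treated with compound for 48 or 72 hr at 37 °C.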
# HEK293 tox = HEK 293 cell cytotoxicity. 6.6% of 94,000 active. HEK 293 viability, ATP luminescence (CellTiter-Glo), 48-72 h. Potency, µM (doses to about 115 µM), inactives show at the top dose activity change, negative = cytotoxicity, most hits filed as inhibitors; further: nearly all actives have a fitted effect of over 60% in size
#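 250 HEK 293 cells/well; compound by pintool; incubated 48 or 72 hr at 37 degree Celsius; CellTiter-Glo added, 10 min RT, luminescence imaged.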
# GPT2 inh = GPT2 alanine aminotransferase inhibition | 0.25% of 100,000 active | Recombinant GPT2, coupled pyruvate oxidase/HRP Amplex Red fluorescence | Potency, µM (doses to about 57.7 µM), without a hit: top-dose activity change, negative = inhibition, hits mostly inhibitors; further: nearly all actives have a fitted effect of over 60% in size
#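 Inhibition is scored from Amplex Red fluorescence generated when pyruvate oxidase and HRP act on pyruvate released by GPT2. Reactions contain 10ng/uL enzyme, 250uM a-KG and 2mM L-alanine and run 30 min at room temperature.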
# Starred values were filed as active, the others as inactive; i = inactive; ? = inconclusive; . = no result shown; ! = a repeat was not active; [ ] = dose if it differs, or a comment. In the library only some 10% were active in any assay of this set; here they are far more common. Unless noted, the call rests on the fitted dose curve; in most records, active means well fitted curve in the direction sought with a large enough effect; inconclusive means small, poorly fitted or top-dose-only effect, or another doubt; inactive means no such curve, though single readings can be large; an effect the other way counts as inactive or inconclusive. On the % scale 0 is the no-effect control and ±100 the full control effect; potency means the concentration at half of the fitted maximal effect.
SMILES,FLuc inh,NPR1 antag,3T3 cytotox,HEK293 tox,GPT2 inh
CC(C)NCC(O)c1ccc(O)c(O)c1 (stereo not given),.,.,.,.,17.2µM*!
CCN(CC)C(=S)SSC(=S)N(CC)CC,.,.,.,.,11.2µM*!
CC(=O)Nc1cccc(C(=O)NC2CCCN(c3cc(-c4ccc(F)cc4)[nH]n3)C2)c1 (stereo not given),?,-1.3%,-21.4%,?,?
COc1ccccc1-c1ccc(CN2CCC(NC(=O)Cc3ccc(F)cc3)C2)cc1 (stereo not given),.,.,39.8µM*,39.8µM*,i
O=C(c1cc(Cl)ccc1F)N1CCCC(n2cc(-c3nc(-c4ccccc4)no3)nn2)C1 (stereo not given),?,15.8µM*,?,31.6µM*,i
COCCC(=O)N1CCC2(CC1)C(=O)N(C)c1ccccc12,i,2.5%,?,2.4%,-7.1%
CC(C)c1noc(-c2cn(C3CCN(C(=O)c4cccc5[nH]ccc45)CC3)nn2)n1,i,0.0%,-23.1%,44.7µM*,0.7%
CC(=O)NC1(C)CCCN(Cc2cccc(-c3ccccc3)c2)C1 (stereo not given),i,-2.3%[70.6 µM],?,?,-5.1%[88.5 µM]
COCCNC(=O)C1COC2(CCN(C(=O)c3ccc(OC)cc3)CC2)N1C(=O)c1ccc(C)cc1 (stereo not given),i,-4.4%,-19.2%,-19.9%,-3.7%
Cn1cnc(CN2CCNc3cc(Nc4ccccc4)ncc3C2)c1,i,10.4%[70.6 µM],?,?,1.7%[88.5 µM]
Cc1noc(C)c1-c1cc2c(cc(C)n2C)c(NCc2ccncc2)n1,i,4.6%[70.6 µM],?,?,i
COCCn1c(C)cnc1CC1CCCN(C(=O)C2(c3ccc(OC)cc3)CC2)C1 (stereo not given),i,-4.6%,-6.3%,-3.0%,i
O=C(NCc1ccc(-c2cnc3c(Oc4ccccc4)nccn23)cc1)c1cccc(O)c1,i,?,?,?,-14.2%[88.5 µM]
COc1ccc(-c2[nH]nc3ncc(-c4cccnc4)nc23)c(C)c1,i,2.1%[70.6 µM],28.2µM*,?,1.7%[88.5 µM]
CN1CCCN(S(=O)(=O)c2ccc(C(F)(F)F)cc2)c2ccccc21,i,-2.9%,?,39.8µM*,?
O=C1NCCCCCCN(S(=O)(=O)c2cccc3cccnc23)[C@H]2CCC[C@@H]12,i,6.2%,-9.9%,?,0.1%
CN1CCC(OC2CCN(C(=O)CCCc3ccccc3)CC2)CC1,28.2µM*,-5.6%,-23.0%,-8.5%,0.6%
O=C(CC1CCCCN(Cc2ccccc2)C1=O)N1CCc2ccccc2C1 (stereo not given),i,-15.2%,?,44.7µM*,i
COc1ccccc1-c1ccc(CN2CCN(c3cc(Cl)ncn3)C(=O)C2)cc1,i,-11.0%[70.6 µM],?,44.7µM*,i
CNC(=O)c1cc(C2CC2)nc2c1c(C1CCCN(C(=O)N(C)C)C1)nn2C (stereo not given),.,.,-21.7%,-15.0%,.
Cc1cn2nc(C(=O)N3CCC(NC(=O)c4ccc(C)c(F)c4)CC3)cc2c(=O)[nH]1,i,-22.8%,-7.9%,?,-9.4%
Cc1ccc(-c2cccc(CN3CCCC(NC(=O)Nc4ccccc4F)C3)c2)cc1Cl (stereo not given),.,.,28.2µM*,17.8µM*,i
Cc1ccc(C)c(-c2cc3c(=O)n(CCNC(=O)c4ccc(F)cc4Cl)ccn3n2)c1,i,-18.6%,31.6µM*,39.8µM*,i
CCn1nccc1C(=O)NCc1cc(C)cc2c(C)c(-c3ccccc3)[nH]c12,15.8µM*,?,39.8µM*,28.2µM*,-19.6%[11.5 µM]
COc1ccccc1C(=O)Nc1ccc2ncnc(N3CCCCC3)c2c1,i,?,?,39.8µM*,-0.7%
SMILES,FLuc inh,NPR1 antag,3T3 cytotox,HEK293 tox,GPT2 inh
O=C1NCc2ccccc2CC12CCCCN2Cc1ccc(F)cc1 (stereo not given),.,.,-13.1%,?,i
CCCc1cc(C(=O)N2CCCC(Cc3ccccc3F)(C(=O)OCC)C2)n(C)n1 (stereo not given),i,-22.6%,?,17.8µM*,?
COc1cccc(-c2cc(-c3cccnc3)c3cncn3c2)c1OC,50.1µM*,-0.6%[70.6 µM],?,?,-1.7%[88.5 µM]
O=C(NCCc1cnc[nH]1)c1ccc(-c2ncc3cnc(-c4ccccc4)cn23)cc1,.,.,.,.,-7.8%[88.5 µM]
Cc1ccc(C(CC(=O)Nc2ccc(F)cc2)c2c[nH]c3ccccc23)cc1 (stereo not given),i,-26.2%,44.7µM*,?,i
O=C(c1ccc2c(c1)OCO2)N1CCC(n2cc(-c3nc(-c4ccccc4)no3)nn2)CC1,?,?,?,?,i
CCN(CC)C(=O)CCc1c(C)nn(-c2ccc(F)cc2)c1Oc1ccccc1F,i,-25.0%,?,?,0.9%
COc1ccccc1-n1c(=O)c(C(=O)N2CCN([S+](=O)([O-])c3c(C)noc3C)CC2)nc2cccnc21,.,.,-3.1%,4.1%,2.9%
O=C(N[C@@H]1CCNC[C@H]1O)c1cccc(-c2ccc(OC(F)(F)F)cc2)c1,i,2.9%,17.8µM*,?,1.3%
COCC(=O)Nc1ccc([C@@H](O)[C@H]2COCC(=O)N2Cc2ccccc2)cc1,i,2.6%[70.6 µM],i,i,i
CC1=C[C@@H](CNC(=O)Cn2cnnn2)[C@H](C(C)C)C[C@H]1Cc1nc2ccc(C)cc2[nH]1,i,-23.2%[70.6 µM],?,89.1µM*,i
O=C(C1CCCN1C(=O)Cc1ccc(F)cc1)N1CCC(N2Cc3cccn3C2=O)CC1 (stereo not given),.,.,-21.8%,?,4.5%
COc1ccc(NC(=O)NCC2CCCN(C(C)C)C2)cc1OC (stereo not given),i,9.3%,i,-4.7%,i
O=C(c1ccc[nH]1)N1CCCC(n2cc(-c3nc(-c4ccccc4)no3)nn2)C1 (stereo not given),?,?,?,?,i
Cn1cnc(C(=O)N2CCC(Cc3ccc(C(=O)N4CCOCC4)cc3)CC2)c1,i,2.9%,-15.4%,2.8%,i
CCCN1C(CC(C)C)=NS(=O)(=O)c2cc(NC(=O)c3cccs3)ccc21,i,-0.3%,4.2%,?,i
FC(F)(F)c1ccc2nc([C@H]3CCN(CC4CC4)C3)[nH]c2c1,28.2µM*,-6.1%[70.6 µM],?,?,-7.6%[88.5 µM]
CN1CC2(CCCN(C(=O)c3cn(C)c4ccccc34)CC2)OC1=O (stereo not given),i,2.9%,i,1.5%,i[11.5 µM]
